The values below come from PubChem BioAssay (NCI).

Several values for one entry are separate records, joined by “and”; a condition that tells them apart may be missing. Identical values can stand only once. About 83,000 compounds went through this panel and 20% of them were active in at least one assay; those are over-represented in the sample as a whole.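 The endpoint reported here, percent growth, reads 100 for growth as untreated, 0 for no net growth and -100 for all cells dead.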 Values without a mark were called inactive. Activity calls are given as the source filed them. How the source made its calls: active means growth percent below 10; inactive means the rest.

For the test, the system named is MDA-MB-468 breast. As to the kind of experiment: NCI-60 one-dose screen, 48 h (100 = growth as untreated, 0 = no growth, -100 = all killed). Particulars: 10 µM unless noted.
For `N/C(=N\N=C\c1ccc2c(c1)OCO2)N/N=C\c1ccc2c(c1)OCO2`, the growth was 98.9%.
In the case of `N#Cc1ccc(-c2ccc3c(c2)NC(=O)/C3=C\c2ccc[nH]2)cc1`, the growth was -18.2% (active).
The same measure for `C=C1C(=O)O[C@H]2[C@H]1CC/C(COC(=O)c1cn(C)c3ccccc13)=C\CC[C@@]1(C)O[C@@H]21`: -66.4% (active); for `COc1ccc(/C=C/c2c(C(C)=O)c(C)nc3ccccc23)cc1`: 39.6%; for `Nc1c(C(=O)Nc2cccc(Br)c2)sc2nc3c(cc12)C(O)CCC3` (stereo not given): 29.8%.
For the compound `CCNC(=O)Oc1ccc(/C(=C(\C)c2ccccc2)c2ccc(OCCN3CCCCC3)cc2)cc1`, the growth is 76.6%.
The result for `CCCCCCCCCCCCCCCCCN` reads 101%; that for `Oc1c(Cl)cc(Cl)c2cccnc12`, 61% and 42.6%; that for `CN1CCN(C(=O)[C@@]2(C)CC[C@]3(C)CC[C@]4(C)C(=CC[C@@H]5[C@@]6(C)CC[C@H](OC(=O)c7cccnc7)C(C)(C)[C@@H]6CC[C@]54C)[C@@H]3C2)CC1`, 92.6%.
For `N#CC1=C(c2ccc(Cl)cc2)Nc2c(c(-c3ccc(Cl)cc3)nn2-c2ccccc2)C12C(=O)Nc1ccc(Cl)cc12` (stereo not given), the growth was 52.9%.
As for `C[C@]12CCC(=O)C[C@H]1CC[C@@H]1[C@@H]2CC[C@@]2(C)[C@H]1CC[C@]2(O)C(=O)CO`, the growth was 99.8%.
For `O=C(O[C@@H]1Cc2c(O)cc(O)cc2O[C@@H]1c1cc(O)c(O)c(O)c1)c1cc(O)c2c(c1)OCO2`, the growth is 109%.
With `C/C(=N\NC(=O)CSc1nc2ccccc2c(=O)n1CCc1ccc(S(N)(=O)=O)cc1)c1ccccn1`, the growth is 25.3%.
The same measure for `CCCCN1CCN(c2ccc3nc(-c4ccc5nc(-c6ccc(OCC)c(OCC)c6)[nH]c5c4)[nH]c3c2)CC1`: -77.8% (active); for `CCOCCOCCOCCOCCOCCOCCOCCOCCOCCO` (tested in a mixture with another compound): -13.5% (active); for `COc1cc(C2CC(=O)Nc3c2cnn3Cc2ccco2)cc2c1OCCO2` (stereo not given): 73.8%.
Regarding `CC(=O)n1nc(C(=O)OC(C)(C)c2ccccc2)c2ccccc21`, the growth is 93.3%.
As for `Fc1ccc(NCCS)cc1`, the growth is 106%.
Turning to `N#Cc1ccc(O)c(C2=NCC(c3ccccc3)O2)c1` (stereo not given), the growth is 32.3%.
As to `Cn1c(COC(=O)NCCN2CCOCC2)nc2c(N3CCOCC3)nc(-c3ccccc3)nc21`, the growth is -69.1% (active).
As for `COC(=O)/C=C1\S/C(=N\NS(=O)(=O)c2ccc(C)cc2)N(c2ccccc2)C1=O`, the growth was 102%.
Regarding `CC/C=C\C[C@H](O)C/C=C1/C(=O)C=C[C@@H]1C/C=C\CCCC(=O)NC(C)C`, the growth was 1.98% (active).
`COc1ccc(OC)c(Nc2nnc(-c3ccc(Cl)cc3)o2)c1`: the growth is 74.2%.
In the case of `CN(C)CCCn1c(=O)c2ccccc2c2cnc3[nH]ccc3c21`, the growth was -9.4% (active).
Regarding `N=C(N)c1ccc(OCCSCCOc2ccc(C(=N)N)cc2)cc1`, the growth is 40.1%.
The same measure for `Cc1cccc(Cl)c1NC(=O)c1cnc(Nc2cc(N3CCOCC3)cc(S(C)(=O)=O)c2)s1`: 26.7%; for `CCS(=O)(=O)CCCl`: 101%; for `N#C/C(=C\c1ccc(-c2ccc(Cl)c(Cl)c2)o1)c1nc(-c2ccco2)cs1`: -38.2% (active).
The same measure for `Clc1ccc(CSc2nnc(-c3ccc(Cl)cc3)n2-c2ccccc2)cc1`: 64.8%.
The result for `Clc1ccc2[nH]cc(-c3nn4cc(-c5ccncc5)nc4s3)c2c1` reads 42.4%.
On to `COS(=O)(=O)c1ccc(Br)cc1`, for which the growth was 102%.
On to `COc1cc(C(=O)n2nc(N)c3c(C)cc(C)nc32)cc(OC)c1OC`, for which the growth was 20.3%.
The same measure for `Cc1ccc(Nc2cc(N)nc(N)n2)cc1Cl`: 77.8%; for `Nc1ccccc1NC(=O)c1ccc(-n2nc(-c3ccccc3)c3ccccc32)cc1`: 94.5%.
The result for `CCCCCCCCCCCCCCCC(=O)NS(=O)(=O)OC[C@H]1O[C@@H](n2cnc3c(N)ncnc32)[C@H](O)[C@@H]1O` reads -51.5% (active); that for `N#Cc1cccc(C2C3=C(COC3=O)N(CCO)c3cc4c(cc32)OCO4)c1` (stereo not given), 21%; that for `O=Nc1c(O)ccc2ccccc12.O=Nc1c(O)ccc2ccccc12.O=Nc1c([O-])ccc2ccccc12.[Fe+3]`, 106%.
With `O=C(Nc1cc(Cl)cc(Cl)c1)Oc1c(Cl)c(Cl)c(Cl)c(Cl)c1Cl`, the growth was 101%.
Consider `CO[C@H]1C[C@@H]2CC[C@@H](C)[C@@](O)(O2)C(=O)C(=O)N2CCCC[C@H]2C(=O)O[C@H]([C@H](C)C[C@@H]2CC[C@@H](O)[C@H](OC)C2)CC(=O)[C@H](C)/C=C(\C)[C@@H](O)[C@@H](OC)C(=O)[C@H](C)C[C@H](C)\C=C/C=C/C=C/1C`, for which the growth is 1.57% (active).
In the case of `COc1cc(/C=C2\C(=O)Nc3ccccc32)ccc1OCc1ccc(Cl)cc1`, the growth was 102%.
